Screening results: PubChem BioAssay, several laboratories
Bim-Bcl-XL – disrupts Bim peptide binding to human Bcl-XL; Q07817; AID 1007; bead flow cytometry, fluorescence; inhibition, % at 10 µM; hit rate 0.04% among 190,000
Bim-Bcl-W – inhibitors of Bim-Bcl-W interaction, human | Q92843 | bead-based flow cytometry, Bim peptide-Bcl-W binding | inhibition, % at 10 µM | hit rate 0.02% among 190,000;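 note: 0% = bound tracer without compound and 100% = peptide blocker; higher means less fluorescent Bim peptide bound to Bcl-W beads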
Target sequence (Q92843 whole entry, looked up): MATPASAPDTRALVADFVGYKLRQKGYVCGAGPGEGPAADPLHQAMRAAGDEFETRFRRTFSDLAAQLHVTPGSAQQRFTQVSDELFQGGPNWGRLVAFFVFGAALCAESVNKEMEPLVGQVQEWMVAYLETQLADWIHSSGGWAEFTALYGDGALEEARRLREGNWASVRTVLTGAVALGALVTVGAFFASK
Phagocyt inh – blocks phagocytosis by macrophages. J774A.1 macrophage IgG-bead phagocytosis, imaging. inhibition, % at 5 µM. hit rate 0.07% among 110,000;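 active = inhibition above the mean of the plate negative controls plus 5 SD, cut at about 13% in these data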;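 note: phagocytic index as fraction of beads internalized from green versus red external bead signal; plate controls were DMSO negative control for no effect and cytochalasin-D positive control for full effect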
Bim-Bcl-B – disrupts Bim peptide binding to human Bcl-B | bead-based flow cytometry | Q9HD36 | inhibition, % at 10 µM | hit rate 0.073% among 190,000;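 note: 0% = tracer peptide without compound and 100% = reference inhibitor peptide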
Bfl-1 Bim block – human Bim-Bfl-1 interaction inhibition | Q16548 | Bead-based flow cytometry, Bim-Bfl-1 binding inhibition | inhibition, % at 10 µM | hit rate 0.12% among 190,000 | AID 1008;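 note: 0% = wells without compound plus tracer and 100% = blocker peptide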
Target sequence (Q16548 whole entry, looked up): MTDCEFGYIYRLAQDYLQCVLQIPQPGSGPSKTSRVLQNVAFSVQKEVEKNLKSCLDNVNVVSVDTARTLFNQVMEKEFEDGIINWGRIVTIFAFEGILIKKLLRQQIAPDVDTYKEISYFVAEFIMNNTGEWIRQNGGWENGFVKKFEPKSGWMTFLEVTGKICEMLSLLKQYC
Bcl-2 Bim block – disrupts Bim peptide binding to human Bcl-2; AID 950; inhibition, % at 10 µM; P10415; hit rate 0.06% among 190,000; Bead-based flow cytometry, Bim peptide-Bcl-2 binding; in the data active = inhibition above about 40%;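 note: 0% = no compound wells with probe peptide and 100% = reference peptide inhibitor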
Target sequence (P10415 whole entry, looked up): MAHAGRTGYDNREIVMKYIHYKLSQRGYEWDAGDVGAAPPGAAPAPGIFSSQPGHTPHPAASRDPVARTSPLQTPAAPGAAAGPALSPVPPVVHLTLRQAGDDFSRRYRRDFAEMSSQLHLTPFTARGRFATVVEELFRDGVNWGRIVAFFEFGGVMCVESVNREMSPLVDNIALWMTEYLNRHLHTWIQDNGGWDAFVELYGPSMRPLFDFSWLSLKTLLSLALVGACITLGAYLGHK
Bim-Bcl-XL DR – confirmation of regulators of human Bim-Bcl-XL interaction; shares compounds with Bfl-1 Bim block; bead-based flow cytometry, Bim-Bcl-XL binding; inhibition of binding at 100 µM; 40 tested, under 10 active; call rule not given here
Numbers without * were called inactive. Only some compounds are listed: those with a hit (about 0.23% of all), similar ones and a draw of the others. Cut-off read from the data, not from the text of the source, unless noted: active = inhibition above about 40%.

For Cc1c(Br)cc(C(=O)N2CCN(CCO)CC2)c(C)c1C the results were Bim-Bcl-XL -26, Bim-Bcl-W -4, Phagocyt inh 1, Bim-Bcl-B -11, Bfl-1 Bim block -19 and Bcl-2 Bim block -12.
`Cc1ccc(C(=O)NCc2ccccn2)cc1Cl` gave Bim-Bcl-XL -1, Bim-Bcl-W -2, Bim-Bcl-B -3, Bfl-1 Bim block -4 and Bcl-2 Bim block -2.
Screening CSc1c(C#N)sc(=S)n1-c1ccc(C)cc1 returned Bim-Bcl-XL 2, Bim-Bcl-W 9, Bim-Bcl-B 0, Bfl-1 Bim block 6 and Bcl-2 Bim block 0.
CC1=NC(C#N)=C(C#N)NC(C)(C)C1 was read as Bim-Bcl-XL -2, Bim-Bcl-W 1, Bim-Bcl-B -21, Bfl-1 Bim block 3 and Bcl-2 Bim block 1.
CCCN=C1N/C(=C\c2ccco2)C(=O)N1c1ccccc1 was read as Bim-Bcl-XL 1, Bim-Bcl-W 0, Phagocyt inh 0, Bim-Bcl-B -3, Bfl-1 Bim block -1 and Bcl-2 Bim block 0.
For COc1ccc2[nH]c(=O)c(CN(Cc3cccs3)C(=S)Nc3ccccc3)cc2c1 the results were Bim-Bcl-XL -8, Bim-Bcl-W -8, Phagocyt inh -8, Bim-Bcl-B -8, Bfl-1 Bim block -14 and Bcl-2 Bim block -11.
Screening Cc1ccc(-c2cc(-c3ccc(F)cc3)c(C#N)c(N)n2)o1 returned Bim-Bcl-XL -1, Bim-Bcl-W 2, Phagocyt inh 0, Bim-Bcl-B -5, Bfl-1 Bim block 32, Bcl-2 Bim block 3 and Bim-Bcl-XL DR 3.6.
C=CS(=O)(=O)c1sc(Cl)c(N2CCOCC2)c1[N+](=O)[O-] was read as Bim-Bcl-XL 6, Bim-Bcl-W 9, Bim-Bcl-B 10, Bfl-1 Bim block 48*, Bcl-2 Bim block 11 and Bim-Bcl-XL DR 6.7.
`CC(C)C(NC(=O)OCc1ccccc1)C(=O)N1CCOCCOCCOCC1` (stereo unspecified) gave Bim-Bcl-XL -4, Bim-Bcl-W -3, Bim-Bcl-B 0, Bfl-1 Bim block 4 and Bcl-2 Bim block 0.
`CC(c1nccs1)N(C)c1nc2nonc2nc1N(C)C` (stereo unspecified) gave Bim-Bcl-XL -5, Bim-Bcl-W -5, Bim-Bcl-B -7, Bfl-1 Bim block -15 and Bcl-2 Bim block -11.
`COc1ccc2oc(-c3ccccc3)c(C(=O)N3CCOCC3)c2c1` gave Bim-Bcl-XL 14, Bim-Bcl-W 8, Phagocyt inh 0, Bim-Bcl-B 81*, Bfl-1 Bim block 60* and Bcl-2 Bim block 80*.
`CC(C)CC(=O)Nc1cccc(C(C)O)c1` (stereo unspecified) gave Bim-Bcl-XL -1, Bim-Bcl-W 0, Bim-Bcl-B 2, Bfl-1 Bim block 0 and Bcl-2 Bim block -2.
`CSc1nc(C)c(Cl)c(C)c1C#N` gave Bim-Bcl-XL 0, Bim-Bcl-W 0, Phagocyt inh -3, Bim-Bcl-B -1, Bfl-1 Bim block -6 and Bcl-2 Bim block -4.
`COc1ccccc1NC1=C(NC(C)=O)C(=O)c2ccccc2C1=O` gave Bim-Bcl-XL 5, Bim-Bcl-W 18, Bim-Bcl-B 0, Bfl-1 Bim block 42*, Bcl-2 Bim block 9 and Bim-Bcl-XL DR 4.7.
For Cc1cc(NC(=O)C23CC4CC(C2)CC(n2cnc([N+](=O)[O-])n2)(C4)C3)no1 the results were Bim-Bcl-XL 1, Bim-Bcl-W 2, Bim-Bcl-B -2, Bfl-1 Bim block -2 and Bcl-2 Bim block -1.
For CCN1C(=O)/C(=C\C=C2/C=CC=CN2CC)SC1=S the results were Bim-Bcl-XL 0, Bim-Bcl-W 3, Phagocyt inh -3, Bim-Bcl-B -6, Bfl-1 Bim block 21, Bcl-2 Bim block 7 and Bim-Bcl-XL DR -1.7.
O=c1c2c(n3nnnc3n1Cc1ccccc1)-c1ccccc1CC21CCCC1 was read as Bim-Bcl-XL -3, Bim-Bcl-W 2, Phagocyt inh -1, Bim-Bcl-B 69*, Bfl-1 Bim block -9, Bcl-2 Bim block -6 and Bim-Bcl-XL DR 3.2.
For CCN(CC)C(=O)COC(=O)c1cc(-c2ccco2)nc2ccccc12 the results were Bim-Bcl-XL 2, Bim-Bcl-W 11, Bim-Bcl-B 0, Bfl-1 Bim block 45*, Bcl-2 Bim block 16 and Bim-Bcl-XL DR 5.6.
CCN(CC)c1ccc(NC(=O)c2ccccc2Br)cc1S(=O)(=O)Nc1ccccc1OC was read as Bim-Bcl-XL -2, Bim-Bcl-W 2, Phagocyt inh -4, Bim-Bcl-B -33, Bfl-1 Bim block 33, Bcl-2 Bim block 2 and Bim-Bcl-XL DR -10.
Cc1cc(-c2cc(-c3ccc(Cl)cc3)nc(N)c2C#N)co1 was read as Bim-Bcl-XL 0, Bim-Bcl-W 4, Bim-Bcl-B -1, Bfl-1 Bim block 40*, Bcl-2 Bim block 0 and Bim-Bcl-XL DR 6.2.
`CN(CCO)c1cc(Sc2nc3ccccc3s2)c2nonc2c1[N+](=O)[O-]` gave Bim-Bcl-XL 1, Bim-Bcl-W 9, Bim-Bcl-B 5, Bfl-1 Bim block 50*, Bcl-2 Bim block 6 and Bim-Bcl-XL DR -0.9.
For CC(Oc1ccc(C#N)cc1)C(=O)c1ccc(F)c(F)c1 (stereo unspecified) the results were Bim-Bcl-XL -1, Bim-Bcl-W 0, Bim-Bcl-B -1, Bfl-1 Bim block -3 and Bcl-2 Bim block 2.
`Cc1ccc(C(C)C)c(OCc2nn(CC(=O)c3ccc(OC(F)F)cc3)c3[n+]2CCCCC3)c1` gave Bim-Bcl-XL 2, Bim-Bcl-W 0, Bim-Bcl-B 2, Bfl-1 Bim block 7 and Bcl-2 Bim block 6.
`O=S(=O)(Nn1cnnc1)c1ccc(F)cc1` gave Bim-Bcl-XL -5, Bim-Bcl-W -2, Bim-Bcl-B -7, Bfl-1 Bim block -7 and Bcl-2 Bim block -5.
`CCN(CC)c1ccc(NC(=O)COc2ccccc2C)cc1S(=O)(=O)Nc1ccccc1OC` gave Bim-Bcl-XL -11, Bim-Bcl-W 0, Phagocyt inh -3, Bim-Bcl-B -32, Bfl-1 Bim block 38, Bcl-2 Bim block -5 and Bim-Bcl-XL DR -9.5.
COc1ccccc1NC(=O)Nc1cc(F)ccc1F was read as Bim-Bcl-XL 0, Bim-Bcl-W 2, Bim-Bcl-B 0, Bfl-1 Bim block -5 and Bcl-2 Bim block 0.
Screening Cc1ccc(-c2cc(-c3ccc(C)o3)nc(N)c2C#N)cc1 returned Bim-Bcl-XL 20, Bim-Bcl-W 17, Phagocyt inh 1, Bcl-2 Bim block 85* and Bim-Bcl-XL DR 0.13.
CCN(CC)c1ccc(NC(=O)c2ccccc2F)cc1S(=O)(=O)Nc1ccccc1OC was read as Bim-Bcl-XL -6, Bim-Bcl-W 3, Phagocyt inh 0, Bim-Bcl-B -31, Bfl-1 Bim block 29, Bcl-2 Bim block 4 and Bim-Bcl-XL DR -11.
CCOC(=O)CC1CCCCN1Cc1cn[nH]c1-c1ccc(F)cc1F (stereo unspecified) was read as Bim-Bcl-XL -4, Bim-Bcl-W 0, Bim-Bcl-B -5, Bfl-1 Bim block -7 and Bcl-2 Bim block -3.
O=C(/C=C/c1ccc(-c2ccccc2[N+](=O)[O-])o1)c1ccccc1 was read as Bim-Bcl-XL 0, Bim-Bcl-W 12, Bim-Bcl-B -13, Bfl-1 Bim block 15, Bcl-2 Bim block 2 and Bim-Bcl-XL DR 0.2.
For O=C1/C(=C\c2ccco2)NC(=S)N1c1ccccc1 the results were Bim-Bcl-XL 0, Bim-Bcl-W 8, Bim-Bcl-B -29, Bfl-1 Bim block 32, Bcl-2 Bim block 11 and Bim-Bcl-XL DR 0.95.
`Cc1ccc(C=NNC(=O)CSc2nnc(-c3ccc(Cl)cc3)n2-c2ccccc2)o1` gave Bim-Bcl-XL DR 6.6.
Screening S=c1[nH]cc(-c2ccccc2)n1-c1ccccc1 returned Bim-Bcl-XL 0, Bim-Bcl-W 2, Bim-Bcl-B -19, Bfl-1 Bim block 17, Bcl-2 Bim block 1 and Bim-Bcl-XL DR -3.
Screening Cc1cc(C)nc(NC(=S)Nc2ccc(Br)cc2Cl)c1 returned Bim-Bcl-XL -4, Bim-Bcl-W -3, Bim-Bcl-B -9, Bfl-1 Bim block 0 and Bcl-2 Bim block -1.
